Screening results as filed in PubChem.
This is one part of a sample in which hits are shown more often than they occur.
Tg IFNy HTS – T. gondii growth inhibition with IFN-gamma, primary screen, cell-based | Toxoplasma gondii growth in IFN-gamma-treated host cells; hits give low values | activity change, negative = inhibition, % (no concentration beside the values) | 69,000 compounds, 3.8% hits; in the data active means activity change below about -70%, passing the limit was not always enough;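 further: host cells are HeLa cells infected with Toxoplasma gondii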
* hit, by the source's call.

SMILES	Tg IFNy HTS
CO[C@H]1CC[C@@H]2[C@H]1OCCN2C(=O)C1=CCCCC1	102
O=C(CN1CCCC1Cn1cccn1)Nc1ccnn1C1CCCC1 (stereo not given)	1
COc1cc(C2N3CCCN2CC3)ccc1OCc1ccccc1 (stereo not given)	162
CCc1ccc(CN2CCCC(c3nn(C)c(=O)n3CC)C2)nc1 (stereo not given)	29
COc1ccc(CNC(=O)Nc2ccc(-c3nc(-c4cc(C)ccc4C)co3)cc2)cc1	17
CCN(Cc1ccncc1)C(=O)CSCc1ccccc1Cl	65
CCOC(=O)C1=C(C)NC(C)=C(C(=O)OC)C1c1cccc([N+](=O)[O-])c1 (stereo not given)	-2
Cc1cccc(-c2cc3nc4c(c(=O)n3[nH]2)CCC4)c1	-100*
CC(C)CN1C[C@@H]2CN(Cc3nccn3C)C[C@H]2C1=O	272
O=C(Nc1cccc(Cl)c1)N[C@@H]1CC[C@@H](CCn2cc(Cc3ccccc3)nn2)O[C@@H]1CO	-74*
FC(F)(F)c1oc(-c2ccccc2Cl)cc1-c1nc(-c2cccs2)no1	-4
COc1cccc(NC(=O)c2ncn3c2CN(CC2CC2)S(=O)(=O)c2ccccc2-3)c1	-47
CCCCC(=O)N1CCC2(CC1)Nc1ccc(Cl)cc1-n1cccc12	-108*
Cc1ccc2[nH]c3c(c2c1)CCOc1ccccc1-3	21
Cc1csc(-c2cc(C(=O)NCCN3CCOCC3)cc(S(=O)(=O)N3CCOCC3)c2)c1	-6
COc1ccc(Cl)cc1NC(=O)Cn1ncc2c(N3CCN(c4ccccn4)CC3)ncnc21	-92*
Cc1ccc(C(=O)Nc2ccc(-c3nc(Cn4nc(C)c(C)c4C)c(C)o3)cc2)cc1	-88*
O=c1[nH]c(Cc2ccccc2)nc2c1C1(CCCCC1)Cc1ccccc1-2	-3
Cc1ccc(NC(=O)C(=O)NCCc2csc(-c3ccc(Cl)cc3)n2)cc1F	77
O=C(NC1CCc2[nH]ncc2C1)c1cccc(CC2CCNCC2)c1 (stereo not given)	3
CCCCCCCc1nc2c(=O)[nH]c3ccccc3c2o1	0
Cc1oc(C2CCN(S(=O)(=O)c3ccc(C#N)cc3)CC2)nc1C(=O)N1CCCC1	38
Cn1cc(CNCC2CCN(c3ncc(C(=O)NO)cn3)CC2)c2ccccc21	-79*
O=C(Sc1ccc(Cl)cc1)c1ccc(-c2cccs2)s1	-104*
COC(=O)c1c(NCc2ccc3c(c2)OCO3)c2cccc(Cl)c2[nH]c1=O	82
SMILES	Tg IFNy HTS
CCCN1CCN(c2ncnc3sc(C(=O)NCCc4c[nH]c5ccc(Cl)cc45)c(C)c23)CC1	-85*
Cc1nc(C(F)(F)F)ccc1C(=O)NC1CCCN(Cc2cnn(C)c2C)CC1 (stereo not given)	2
CCOC(=O)c1cccnc1-c1cccc(NC(C)=O)c1	13
CN(C)S(=O)(=O)c1ccc2c(c1)cc(C(=O)NCc1ccccc1Cl)n2Cc1ccncc1	-95*
O=C(NCc1ccc(N2CCOCC2)cc1)c1csc(-c2ccc(N3CCCC3)nc2)n1	84
Cc1nc(-c2cn(C(C)C)c3ncccc23)sc1C(=O)N1CCC2(CC1)OCCO2	-67
Fc1cnc(N2CCC3(CC2)CC(N2CCOCC2)CO3)nc1 (stereo not given)	-1
Cc1ccc2c(c1)C(=O)CC1(CCN(CC(=O)Nc3nc4c(s3)CCCC4)CC1)O2	-48
COc1ccc(-n2nnc(C(C)=O)c2NCc2ccco2)cc1	62
CSc1sc(-c2ccno2)c(-c2ccco2)c1C#N	77
CCOc1ccc(-c2nc3c(s2)CN(S(=O)(=O)c2ccc(CC)cc2)CC3)cc1	7
CS(=O)(=O)NC1CC2(CCN(C(=O)c3ccno3)CC2)C1	-1
Fc1cnc(N2CCO[C@@H]3[C@H]2CC[C@H]3OCc2ccccn2)nc1	1
Cc1cc(OC(C(=O)O)c2ccccc2)c2c(C)c(Cc3ccccc3)c(=O)oc2c1 (stereo not given)	8
COc1ccc(-n2nc3ccc(NC(=S)NC(=O)c4cccs4)cc3n2)cc1	32
CC1(c2cccs2)NC(=O)N(Cc2ccccc2)C1=O (stereo not given)	17
CC(NC(=O)c1cc2n(n1)CCCN(C)C2)c1ccccc1C(F)(F)F (stereo not given)	-9
O=C(NC1CCN(CCCCC2(C(=O)NCC(F)(F)F)c3ccccc3-c3ccccc32)CC1)c1ccccc1-c1ccc(C(F)(F)F)cc1	-74*
Cc1ccc(C(=O)Nc2ccc(CN3CCN(C)CC3)c(C(F)(F)F)c2)cc1C#Cc1cnc2[nH]ncc2c1	-80*
CCC(=O)NCc1cccc(-c2cccc3ccnn23)c1	-2
Cc1ccsc1/C=N\NC(=O)c1ccc2c(c1)OCO2	243
Cn1cc(-c2cnc(-c3cccc(F)c3)nc2)cc1C(=O)Cc1ccccn1	-52
CCC(C)C1N=C2c3ccccc3N=C(SCc3ccc(Cl)cc3)N2C1=O (stereo not given)	4
Cc1cccc(-c2nc(Cn3nnc(-c4nc(-c5ccc6c(c5)OCO6)no4)c3C)c(C)o2)c1	7
CC1CCCCN1CCNc1nc(-c2ccc(Cl)cc2)nc2ccccc12 (stereo not given)	-46
SMILES	Tg IFNy HTS
CC1CCN(C(=O)c2cc3ccccc3s2)CC1	19
Cc1ccc(NC(=O)Cn2ncc3c(N4CCN(c5ccccn5)CC4)ncnc32)cc1Cl	-74*
Cc1nc(Cl)c(Cc2ccccc2)c(N2CCCC2)n1	22
C[C@@H]1CN([C@H](C)CO)S(=O)(=O)c2ccc(C#Cc3cccc(F)c3)cc2O[C@H]1CN(C)S(=O)(=O)c1cn(C)cn1	-68
CC1CCN(S(=O)(=O)c2ccc3c(ccc(=O)n3CC(=O)NC(C)C)c2)CC1	1
O=C(c1csnn1)N1CCC2(CC1)CN(CCO)c1ccccc12	-2
Cc1[nH]n2c(=O)c3c(nc2c1-c1cccs1)CCC3	-11
Cc1ccccc1C(=O)NC(=S)Nc1ccc(N2CCOCC2)c(Cl)c1	-21
Cn1cc(-c2ccncc2)c(-c2ccc(CNC(=O)COCC3CCCCO3)cc2)n1 (stereo not given)	-92*
COc1cccc(NC(=O)Nc2ccc3c(c2)C(=O)N(C)C[C@H](OC)[C@@H](C)CN[C@H](C)CO3)c1	28
CC(=O)N1CCc2cc(NC(=O)C3=NN(C4CCS(=O)(=O)C4)C(=O)CC3)ccc21 (stereo not given)	-2
CCn1ncnc1CN1CCCC(c2n[nH]c(=O)n2-c2ccccc2)C1 (stereo not given)	-19
O=C(C1CC1)N1CCc2cc(-c3csc(C4CC4)n3)ccc21	-112*
Cc1oc(-c2cccc(Cl)c2)nc1CN1CCN(C)C(=O)C1	4
O=C1Nc2ccccc2C1Cc1cccs1 (stereo not given)	36
Cc1cccc(Nc2nc(C(=O)NC3CCCCCCC3)nc3ccccc23)c1	-83*
COCC(=O)N(C)CCOc1c(C)ccc(C)c1C	-78*
CCc1nn2c(C)c(C(=O)Nc3ccccc3OC)nnc2c1-c1ccc(F)cc1	48
COc1cccc(Cn2cc(NC(=O)C3(c4cc(C)cc(C)c4)CCOCC3)cn2)c1	-4
CCN(CC)C(=O)CC1CC2(CCN(C(=O)C3CCOCC3)CC2)Oc2ccccc21 (stereo not given)	158
CS(=O)(=O)NC1COCCC12CCN(CC1CCC1)CC2 (stereo not given)	-1
CCOCC(=O)NCC1Cn2nnc(-c3cnn(C)c3)c2CO1 (stereo not given)	-1
